Compound activity from PubChem.
Compounds with a hit are over-represented: about 1.8% of the library has one in this group of screens.
LYPLA1 counter: blocks human lysophospholipase 1, a PME1 counter-screen. hit rate 0.16% among 320,000. recombinant LYPLA1, FP-Rh probe fluorescence polarization. inhibition, % at 5.9 µM. O75608. AID 2174;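 active = inhibition above the mean of all tested compounds plus 3 SD, set per campaign, cut at about 14% in these data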;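 note: inhibitors block serine hydrolase probe labeling of LYPLA1 so polarization falls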
Fam108B inh: counter-screen for RBBP9 inhibitors: inhibitors of mouse Fam108B; recombinant Fam108B, FP-Rh probe fluorescence polarization; inhibition, % at 9.51 µM; hit rate 0.33% among 300,000; AID 1947;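 active = inhibition above the screen mean inhibition plus 3 SD, computed separately per campaign, cut at about 18% in these data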;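 note: inhibitors lower polarization as less probe binds the enzyme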
PME-1 primary: blocks human protein phosphatase methylesterase 1; inhibition, % at 5.9 µM; Q9Y570; recombinant PME-1, FP-Rh probe fluorescence polarization; hit rate 0.53% among 320,000;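 active = inhibition above the campaign mean of all compounds plus 3 SD, cut at about 26% in these data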;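 note: competitive labeling of PME-1 active site by serine hydrolase directed probe; inhibitors block probe labeling so polarization falls and inhibition rises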
Target sequence (Q9Y570 whole entry, looked up): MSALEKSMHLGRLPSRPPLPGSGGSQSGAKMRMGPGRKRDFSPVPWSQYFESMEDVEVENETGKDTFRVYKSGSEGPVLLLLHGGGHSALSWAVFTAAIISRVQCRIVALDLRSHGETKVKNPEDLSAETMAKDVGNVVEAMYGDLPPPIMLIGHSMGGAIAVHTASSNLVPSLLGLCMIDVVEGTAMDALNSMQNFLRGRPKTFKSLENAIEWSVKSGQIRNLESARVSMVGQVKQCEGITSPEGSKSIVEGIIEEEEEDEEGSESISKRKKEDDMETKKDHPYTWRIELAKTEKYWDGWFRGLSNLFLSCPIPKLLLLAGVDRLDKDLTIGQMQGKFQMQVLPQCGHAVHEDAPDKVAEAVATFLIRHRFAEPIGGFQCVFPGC
LYPLA2 counter: blocks human lysophospholipase 2, a PME1 counter-screen. hit rate 0.38% among 320,000. recombinant LYPLA2, FP-Rh probe fluorescence polarization. inhibition, % at 5.9 µM. O95372;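 active = inhibition above the screen-wide mean plus 3 SD, limit set per campaign, cut at about 26% in these data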
Target sequence (O95372 whole entry, looked up): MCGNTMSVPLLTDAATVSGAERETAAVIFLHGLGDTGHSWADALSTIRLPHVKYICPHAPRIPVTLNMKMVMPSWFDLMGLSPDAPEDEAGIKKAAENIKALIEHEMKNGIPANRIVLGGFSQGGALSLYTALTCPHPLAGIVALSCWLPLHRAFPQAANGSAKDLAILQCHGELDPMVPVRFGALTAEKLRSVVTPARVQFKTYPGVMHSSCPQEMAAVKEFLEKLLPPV
PAD4 FP inh: PAD4 (human) enzyme inhibition | Q9UM07 | recombinant PAD4, RCA probe fluorescence polarization | inhibition, % at 6.36 µM | hit rate 0.41% among 330,000 | AID 485272;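 active = percent inhibition above a cutoff equal to the mean of all tested compounds plus 3 SD, cut at about 15% in these data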
GSTO1 counter: blocks human GSTO1 in RBBP9 counter-screen. inhibition, % at 5.96 µM. AID 1974. recombinant GSTO1, activity-based probe fluorescence polarization. hit rate 1.1% among 300,000. P78417;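 active = inhibition above the campaign mean inhibition plus 3 SD, cut at about 35% in these data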
Fam108b confirm: confirmation of mouse Fam108b serine hydrolase inhibitors; recombinant Fam108b, FP-Rh probe fluorescence polarization; shares compounds with Fam108B inh; inhibition, % at 9.51 µM; AID 1978; hit rate 44% among 930;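 active = inhibition above a limit from the primary screen, the mean over all compounds plus 3 SD, cut at about 19% in these data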;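 note: inhibitors free the probe so polarization falls as inhibition rises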
Fam108b inh: mouse ABHD17B inhibition; recombinant Fam108b, gel-based ABPP, fluorophosphonate probe; hit rate 44% among 260; inhibition, % at 20 µM; shares compounds with Fam108B inh; in the data active = inhibition above about 40%
GSTO1 confirm: GSTO1 (human) inhibition, confirmation; AID 2176; hit rate 54% among 2,400; inhibition, % at 5.96 µM; shares compounds with GSTO1 counter; recombinant GSTO1, probe fluorescence polarization;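 active = inhibition above the primary screen's cutoff, its mean inhibition plus 3 SD, cut at about 35% in these data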;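 note: loss of polarization as inhibitors block binding of rhodamine sulfonate ester activity probe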
LYPLA1 confirm: counter-screen for PME1 inhibitors: confirmation of human LYPLA1 inhibitors | shares compounds with LYPLA1 counter | recombinant LYPLA1, FP-Rh probe fluorescence polarization | inhibition, % at 5.9 µM | hit rate 69% among 480 | AID 2233;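 active = mean inhibition across replicates above the hit cutoff set in the primary screen, cut at about 15% in these data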;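 note: loss of FP-Rh probe labeling of LYPLA1 seen as lower polarization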
LYPLA2 confirm: LYPLA2 (human) inhibition, confirmation counter-screen; inhibition, % at 5.9 µM; recombinant LYPLA2, FP-Rh probe fluorescence polarization; shares compounds with LYPLA2 counter; hit rate 72% among 1,100;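 active = mean inhibition across replicates above the hit cutoff set in the primary screen, cut at about 26% in these data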;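 note: blocked labeling of the enzyme by serine hydrolase FP-Rh probe lowers polarization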
PAD4 FP conf: confirmation of human PAD4 inhibitors. shares compounds with PAD4 FP inh. recombinant PAD4, RCA probe fluorescence polarization. inhibition, % at 6.36 µM. hit rate 28% among 1,200. AID 488796;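 active = mean inhibition across replicates above the hit cutoff set by the earlier primary screen, cut at about 15% in these data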;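 note: inhibitors block active-site labeling by the probe so polarization falls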
A number is an active result; – = inactive; · = no result shown.

SMILES	LYPLA1 counter	Fam108B inh	PME-1 primary	LYPLA2 counter	PAD4 FP inh	GSTO1 counter	Fam108b confirm	GSTO1 confirm	others
COc1cc2c(c(OC)c1OC)C(c1ccc(C)cc1)CC(=O)O2 (stereo not given)	·	·	·	·	–	·	·	·
Cc1c2cc(O)c(=O)cc-2oc2cc(O)c(O)cc12	95	114	113	108	65	96	138	107	Fam108b inh=–;LYPLA1 confirm=94;LYPLA2 confirm=102
O=C(Cn1nc(C(=O)O)c2ccccc2c1=O)Nc1ccc(Cl)c(S(=O)(=O)N2CCOCC2)c1	·	·	·	·	–	·	·	·
O=C(CN1C(=O)S/C(=C\c2cc(Cl)c(O)c(Cl)c2)C1=O)Nc1ccccc1	–	23	–	92	–	–	19	·	LYPLA2 confirm=82
COc1ccc(-c2noc(CN3CCN(c4ccccc4)CC3)n2)cc1	–	–	–	–	–	–	·	·
Cc1coc2c1C(=O)C(=O)c1c-2ccc2c(C)cccc12	–	19	–	39	–	97	–	57	LYPLA2 confirm=–
CN(C)S(=O)(=O)c1cccc(NC(=O)COC(=O)COc2ccc(Br)cc2)c1	–	–	–	–	–	–	·	·
O=C1C(CSCc2ccccc2)NC(=S)N1c1ccccc1 (stereo not given)	29	71	89	50	–	–	–	·	LYPLA1 confirm=–;LYPLA2 confirm=–
COc1cccc2[nH]c(C(=O)NN)c(N)c12	–	–	–	–	–	–	·	·
Cn1c2ccccc2c2cc(/C=N/NC(=O)c3cc(O)ccc3O)ccc21	–	46	50	–	–	82	40	40
O=C1NN(c2ccccc2)C(=O)/C1=C/c1ccc(Sc2cccc3ccccc23)o1	–	29	–	–	–	49	–	66
CN(c1ccccc1)S(=O)(=O)c1ccc(NC(=O)c2ccc(-c3ccccc3)cc2)cc1	22	45	64	30	–	–	80	·	Fam108b inh=95;LYPLA1 confirm=26;LYPLA2 confirm=35
O=C(CCC(=O)c1ccc(F)cc1)Nc1ccccc1Cl	–	–	–	–	–	–	·	·
Cc1ccc(-n2c(O)c(/C=N/Nc3ccc(S(=O)(=O)N4CCOCC4)cc3[N+](=O)[O-])c3ccccc3c2=O)c(C)c1	–	32	34	–	–	38	45	62	Fam108b inh=45
CC1(OC(=O)C2CCCC2)C(=O)C=C2C=C3CCCN3C=C2C1=O (stereo not given)	–	–	–	–	–	–	·	·
O=C(CCl)Nc1nc(-c2ccco2)c(-c2ccco2)s1	–	19	–	–	–	88	–	88
COC1=C(Nc2ccc(C)cc2)C(=O)c2ccccc2C1=O	–	–	–	–	–	–	·	·
O=C(O)c1ccccc1N/N=C/c1cc(Br)cc(Br)c1O	29	27	49	–	–	–	19	·	LYPLA1 confirm=23
O=C1c2ccccc2-c2onc3ccc(NCCCn4ccnc4)c1c23	105	122	109	112	106	105	150	·	Fam108b inh=80;LYPLA1 confirm=109;LYPLA2 confirm=117
COc1cc(OC)c(-c2c3cc(O)c(=O)cc-3oc3cc(O)c(O)cc23)cc1OC	–	–	–	–	–	–	·	·
COC(CN(C)C(C(=O)NC1CCCCC1)c1ccccc1)OC (stereo not given)	–	–	–	–	–	–	·	·
COc1cc(OC)cc(-c2c(-c3cccs3)c3cc(-c4ccc(CN5CCOCC5)cc4)ccc3n2C)c1	·	·	·	·	–	·	·	·
O=c1c(O)cccc2cc(O)c(O)c(O)c12	–	49	–	–	–	51	31	72	Fam108b inh=–
COc1ccc2c(c1)C(=NNc1ccc(C(=O)O)cc1)c1cc(OC)ccc1-2	28	30	–	37	–	–	30	·	Fam108b inh=–;LYPLA1 confirm=19;LYPLA2 confirm=–
O=C(O)CCCN1C(=O)/C(=C/C=C/c2ccco2)SC1=S	–	50	–	–	–	42	–	37
SMILES	LYPLA1 counter	Fam108B inh	PME-1 primary	LYPLA2 counter	PAD4 FP inh	GSTO1 counter	Fam108b confirm	GSTO1 confirm	others
Cc1cc(C)cc(N=Cc2[nH]c3ccc(Br)c(Cl)c3c2O)c1	–	–	–	–	–	–	·	·
O=S(=O)(Nc1cc2nc3ccccc3nc2n1Cc1ccccc1)c1ccc(Cl)cc1	54	43	53	57	72	73	64	92	Fam108b inh=–;LYPLA1 confirm=45;LYPLA2 confirm=93
COc1ccc(C=NNC(=O)c2cc(O)c(O)c(O)c2)cc1COc1ccc(C(=O)OCC(C)C)cc1	·	·	·	·	·	·	·	·	Fam108b inh=–
O=C1C(Nc2cccc(O)c2)=C(N2CCCCC2)C(=O)c2ccccc21	–	20	–	–	18	79	21	63	PAD4 FP conf=–
CO/N=C/NC(=O)c1c(OC)ccnc1Oc1cccc(C(F)(F)F)c1	–	–	–	–	–	–	·	·
Cc1cc(N/N=C/c2c(O)ccc3ccccc23)nc(-c2ccccc2O)n1	–	70	57	46	–	–	103	·	LYPLA2 confirm=–
Cc1cccc(C)c1N1C(=O)[C@@H]2C(c3ccccc3Cl)=NO[C@@H]2C1=O	–	–	–	–	–	–	·	·
COc1ccc(C2(C)NC(=O)N(CC(=O)Nc3ccc(S(=O)(=O)N4CCCC4)cc3)C2=O)cc1 (stereo not given)	–	–	–	–	–	–	·	·
CCN(CC)c1ccc(/C=C(\C#N)C(=O)c2ccc(Br)cc2)cc1	32	61	–	–	–	–	54	·	Fam108b inh=–;LYPLA1 confirm=77
COc1ccc(CN=Cc2[nH]c3ccc(Br)c(Cl)c3c2O)cc1	–	19	–	–	–	52	–	–
O=C(NCc1ccccc1)c1ccc2nc(-c3ccco3)c(-c3ccco3)nc2c1	–	19	–	–	–	67	–	–
COc1cc(/C=N/Nc2nc3ccccc3s2)cc([N+](=O)[O-])c1O	–	21	62	–	–	48	–	50
Cc1cc(C)nc(/N=C(\N)Nc2cccc(OCc3ccccc3)c2)n1	–	–	–	–	–	–	·	·
O=C1C(Cl)=C(N2CCN(c3ccccc3[N+](=O)[O-])CC2)C(=O)c2ccccc21	–	30	–	–	29	82	32	88	Fam108b inh=–;PAD4 FP conf=–
C=CCn1nc(-c2ccccc2)cc1C(=O)OCC	–	–	–	–	–	–	·	·
Cc1ccc(S(=O)(=O)N2CCN(CC(=O)N3CCCC3)CC2)c(C)c1	·	·	·	·	–	·	·	·
